The record followed here is PubChem BioAssay (EPA / NIEHS).

One may read the AC50 as the concentration at which the activity in the assay is half-maximal.

Calls of active or inactive are those of the source. The calls were made as follows: active = hit-call score of the fitted dose curve at least 0.9, where 1 is the maximum; inactive = score below 0.9.

Read-out in this experiment: Low-density lipoprotein receptor (LDLR), LDLR (gene 3949)
Briefly: BSK_CASM3C_LDLR: BioMAP Diversity Plus: CASM3C Assay for Low-density lipoprotein receptor (LDLR) Biomarker Activity (AID 2283045).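 Also: LDLR protein level on the cell surface quantified by ELISA.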 Conditions: primary human coronary artery smooth muscle cells; actives raise or lower the signal.
Take `COCCOC[C@H](CC1(C(=O)NC2CCC(C(=O)O)CC2)CCCC1)C(=O)Oc1ccc2c(c1)CCC2` (some centres undefined): the result was inactive.
`COc1cc(-c2nc(NC(=O)c3cc4cc(C)cc(C)c4n3CC(=O)O)sc2CCC2CCCCC2)c(OC)cc1Cl`: the half-maximal activity concentration (AC50) was 4.25 µM (active).
Regarding `NCC1(Cc2noc(=O)[nH]2)CCCCC1`, the outcome was inactive.
As for `CCCCC(CC)COC(=O)CC(C(=O)OCC(CC)CCCC)S(=O)(=O)O` (centres undefined), the outcome was inactive.
Still for that read-out and setting: to `CCOC(=O)CCC(=O)OCC` belongs “inactive”.
On to `Nc1ccc(S(=O)(=O)c2ccc(N)cc2)cc1`, for which the outcome was inactive.
Same read-out and setting: for `CC(C)c1ccc(C(=O)N=C(N)N)cc1S(C)(=O)=O` the value was “inactive”; for `CCCCCCOCCO`, “inactive”.
On the same count and under the same terms, to `CC(CO)OC(C)CO` (centres undefined) (tested in a mixture with another compound) belongs “inactive”.
Same read-out and setting: to `COc1cc(C=O)ccc1O` belongs “inactive”; to `c1cc(-c2ccncc2)ccn1`, “inactive”; to `CCNc1cccc(C)c1`, “inactive”.
Take `CN1CCN(Cc2cc(-c3ccc4[nH]c(=O)oc4c3)co2)[C@@H](c2ccc(F)cc2)C1`: the result was inactive.
The same measure, in the same setting: for `Cc1nc(-c2ccc3c(c2)CCN(CCC2CCC(NC(=O)/C=C/c4ccc(F)cc4)CC2)CC3)no1` (centres undefined) the value was “inactive”.
`O=c1c(O)c(-c2ccc(O)c(O)c2)oc2cc(O)cc(O)c12`: the half-maximal activity concentration (AC50) is 4.11 µM (active).
With `CN[C@H]1CC[C@@H](c2ccc(Cl)c(Cl)c2)c2ccc(S(N)(=O)=O)cc21`, the AC50 was 34.8 µM (active).
Consider `CCCCN(CCCC)CCCC`, for which the outcome was inactive.
Same read-out and setting: to `COC(=O)c1ccc(O)cc1` belongs “inactive”; to `CC1=C(/C=C/C(C)=C/C=C/C(C)=C/CO)C(C)(C)CCC1`, “inactive”; to `CNC(=O)[C@H]1O[C@@H](n2cnc3c(NCc4cc(Cl)ccc4OCc4cc(C)no4)ncnc32)[C@H](O)[C@@H]1N`, “inactive”.
Take `Cc1cc(=O)[nH]c(=S)[nH]1`: the outcome was inactive.
`CCCCc1ccc2c(n1)[C@@H](c1ccc(OC)cc1C[C@H](C)C(=O)O)[C@H](C(=O)O)[C@H]2c1ccc2c(c1)OCO2`: the outcome was inactive.
For the compound `FC(F)(F)C(F)(F)C(F)(F)C(F)(F)C(F)(F)C(F)(F)CCI`, the outcome was inactive.
On the same count and under the same terms, to `C=CCOC(=O)c1ccccc1C(=O)OCC=C` belongs “inactive”; to `O=[N+]([O-])C(CO)(CO)CO`, “inactive”.
The same measure, in the same setting: to `Oc1ccc2ccccc2c1N=Nc1ccccc1` belongs “inactive”.
`O=C(N[C@@H](Cc1ccccc1)[C@@H](O)C(=O)N1C[C@@H](O)[C@@H](O)C1)c1cc2cc(Cl)ccc2[nH]1`: the outcome was inactive.
Still for that read-out and setting: for `CCCCCCCCCCCCCCCC` the value was “inactive”; for `CCCCCCCCCCC`, “inactive”.
